This excerpt belongs to a sample that is enriched for hits.
12-LOX inh = Primary qHTS assay for inhibitors of human arachidonate 12S-lipoxygenase (ALOX12): Round 2; Polyunsaturated fatty acid lipoxygenase ALOX12 (Homo sapiens), P18054; 580,000 tested, 1.1% active; purified 12hLO, xylenol orange hydroperoxide absorbance; Potency, µM (series often up to 108 µM), for the others: top-dose activity change, negative = inhibition, hits mostly inhibitors; note: potency is the fitted concentration of half-maximal effect
Target sequence (P18054 whole entry, looked up): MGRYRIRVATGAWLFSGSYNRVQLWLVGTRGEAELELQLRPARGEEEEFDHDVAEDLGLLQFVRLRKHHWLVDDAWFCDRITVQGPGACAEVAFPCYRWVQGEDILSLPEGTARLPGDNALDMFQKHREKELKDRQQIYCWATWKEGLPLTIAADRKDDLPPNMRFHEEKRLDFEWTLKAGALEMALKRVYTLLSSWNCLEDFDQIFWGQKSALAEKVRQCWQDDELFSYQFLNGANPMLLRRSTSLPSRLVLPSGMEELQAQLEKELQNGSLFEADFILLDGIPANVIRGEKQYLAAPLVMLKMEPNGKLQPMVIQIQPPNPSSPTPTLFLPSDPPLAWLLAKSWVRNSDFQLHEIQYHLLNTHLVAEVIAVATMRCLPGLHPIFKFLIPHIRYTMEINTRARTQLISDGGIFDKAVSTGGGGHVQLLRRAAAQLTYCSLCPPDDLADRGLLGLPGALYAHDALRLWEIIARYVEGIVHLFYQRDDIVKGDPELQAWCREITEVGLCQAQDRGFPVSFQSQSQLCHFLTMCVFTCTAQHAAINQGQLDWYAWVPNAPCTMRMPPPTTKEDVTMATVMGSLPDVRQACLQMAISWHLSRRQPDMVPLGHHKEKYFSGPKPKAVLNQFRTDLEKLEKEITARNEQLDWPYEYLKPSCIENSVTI
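Purified human 12hLO (150 nM final) in 25 mM Hepes, 0.01% Triton X-100, pH 7.0 was preincubated 15 min at room temperature with compound. Then 40 uM arachidonic acid was added, 30 min. Hydroperoxide was read by Fe-XO absorbance ratio 573/405 nm.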
HT1080 IDH1KD tx = qHTS for induction of synthetic lethality in tumor cells producing 2HG: qHTS for the HT-1080-IDH1KD cell line. HT-1080 IDH1 knockdown viability, ATP luminescence, 48 h. Potency, µM (series often up to 46.1 µM), for inactives: at the highest dose activity, negative = toxicity, most hits filed as cytotoxic. 360,000 tested, 2% active. AID 686971, 2013;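 note: potency is the fitted concentration of half-maximal effect; 0% = DMSO wells and -100% = cell-free medium wells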
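% activity derives from luminescence (CellTiter-Glo), normalised to DMSO and no-cell wells. HT-1080-IDH1KD cells, 750/well, had 48 h compound exposure at 37 °C.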
IL-1B inflam inh = qHTS for Inhibitors of Inflammasome Signaling: IL-1-beta AlphaLISA Primary Screen; 360,000 tested, 4.7% active; THP-1 LPS/ATP IL-1B secretion, AlphaLISA, 16 h; hits give low values; activity change, % at 57.5 µM; in the data active = activity change below about -50%; inconclusive = mostly about -30% to -49%
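THP-1 cells pretreated 1 hr with compounds (up to 57.5 uM final), then stimulated with LPS (250 ng/mL final) plus ATP (1.25 mM final); secreted IL-1B measured by AlphaLISA after 16 hr, decreased signal indicating inhibition.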
TDP1 cell CPT = qHTS for Inhibitors of human tyrosyl-DNA phosphodiesterase 1 (TDP1): qHTS in cells in presence of CPT; 420,000 tested, 12% active; chicken DT40 Tdp1-/-;hTDP1 cells + 20 nM CPT, ATP luminescence, 48 h; AID 686979, 2013; Potency, µM (titrated, usually from 46.2 µM), for the others: top-dose activity change, negative = growth inhibition, actives largely listed as inhibitors; note: potency is the fitted concentration of half-maximal effect; nearly all actives have a fitted effect of over 55% in size
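Cell growth measured by CellTiter-Glo luminescence after a minimum 48 h, 37 C compound exposure with 20 nM CPT in Tdp1-knockout DT40 cells stably expressing hTDP1, seeded 400/well; qHTS titration format.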
HT1080NT lethal = qHTS for induction of synthetic lethality in tumor cells producing 2HG: qHTS for the HT-1080-NT fibrosarcoma cell line; HT-1080-NT fibrosarcoma viability, CellTiter-Glo ATP luminescence, 48 h; Potency, µM (doses to about 46.1 µM), without a hit: at the top dose activity, negative = less viability, hits mostly cytotoxic; 360,000 tested, 1.6% active; AID 686970, 2013;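 note: NT is the 2HG producing partner of a matched IDH1 knockdown line; potency is the fitted concentration of half-maximal effect; 0% = DMSO-treated cells and -100% = media-only wells without cells; nearly all actives have a fitted effect of over 55% in size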
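Luminescent CellTiter-Glo readout after 48 hours of compound exposure at 37 degrees C defined viability of HT-1080-NT cells. Activity was normalized to DMSO wells and cell-free media wells; concentration-response curves were fitted and assigned curve classes.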
DT40 TDP1 no CPT = qHTS for Inhibitors of human tyrosyl-DNA phosphodiesterase 1 (TDP1): qHTS in cells in absence of CPT | AID 686978, 2013 | 420,000 tested, 15% active | Potency, µM (titrated, usually from 46.2 µM), inactives show at the top dose activity change, negative = growth inhibition, usual class: inhibitors | DT40 Tdp1-/- hTDP1 cells, no CPT, ATP luminescence, 48 h; note: potency is the fitted concentration of half-maximal effect; nearly all actives have a fitted effect of over 55% in size
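Seeded 400 DT40-hTDP1 cells/well (vehicle DMSO, no 20 nM CPT); pinned compounds; ≥48 hr at 37 °C; CellTiter-Glo luminescence as viability measure.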
* marks the source's active call; other numbers are inactive results; ? = inconclusive; · = no result shown; [ ] = remark or other dose. Unless noted, calls come from the whole dose curve; as a rule, active = well fitted curve in the direction sought with a large enough effect; inconclusive = small, poorly fitted or top-dose-only effect, or another doubt; inactive = no such curve, though single readings can be large; an effect the other way counts as inactive or inconclusive. Unless noted, % is set by controls: 0 for no effect and ±100 for the full control effect.

SMILES	12-LOX inh	HT1080 IDH1KD tx	IL-1B inflam inh	TDP1 cell CPT	HT1080NT lethal	DT40 TDP1 no CPT
COc1cc2cc(C(=O)N[C@@H](C)C(=O)Nc3ccc4c(c3)OCO4)n(C)c2c(OC)c1OC	-1.5%	·	·	·	·	·
N#Cc1ccc(CN2CCC3(CC2)OCCN(CCc2ccccc2)C3=O)cc1	-8.2%[176 µM]	·	·	·	·	·
CC(C)(C)c1[nH]nc2c1C(c1cccnc1)C(C#N)=C(N)O2 (stereo not given)	-6.9%	3.2%	?	-2.3%	8.0%	-8.6%
CCOc1ccc(CSC2=NCCN2)cc1[N+](=O)[O-]	-3.7%	?	-61.0*	?	-28.9%	16.4µM*
Cc1ccc(CNC(=O)C(=O)Nc2c3c(nn2-c2ccccc2)CSC3)cc1	-45.3%	·	·	?	·	-21.6%
COc1ccc(Cn2c(=O)sc3ccccc3c2=O)cc1	0.8%	6.1%	12.9	1.4%	2.8%	-22.8%
Cc1noc(C)c1CC(=O)N1CCCC(C(=O)c2ccc(C(C)(C)C)cc2)C1 (stereo not given)	0.1%	-2.2%	14.9	20.6µM*	1.2%	20.6µM*
Cc1ccc(C2Cn3nnc(-c4nc(-c5ccc6c(c5)OCO6)no4)c3CO2)c(C)c1 (stereo not given)	-1.1%	·	·	·	·	·
Cc1c(CC(=O)NCc2ccc(F)cc2)c(=O)oc2c(C)c(O)ccc12	12.9%	·	·	·	·	·
O=C(Nc1cccc(F)c1)C1CCN(C(=O)N2CCOc3ccccc32)CC1	7.0%	-3.5%	-25.7	?	-1.0%	?
CS(=O)(=O)c1ccc(C(=O)OCc2nnc(-c3ccccc3)o2)cc1[N+](=O)[O-]	0.9%	4.11µM*	-69.6*	3.66µM*	7.31µM*	10.3µM*
O=C(Nc1ccc(Cl)c(C(F)(F)F)c1)[C@@H]1CC=C[C@@H]2CCN(C3CCCCC3)C(=O)[C@@H]21	12.9%	16.5%	29.6	?	6.9%	16.4µM*
O=C1c2cc(N3CCOCC3)nc(-c3cnc4[nH]ccc4c3)c2CN1CC(F)(F)F	45.7%[176 µM]	·	·	·	·	·
CN(C(=O)c1ccc(NC(=O)Cc2ccc(NC(=O)C3CCN(C(=O)C4CCC4)CC3)cc2)cc1)C1CCCC1	-4.3%	-13.1%	7.5	-29.3%	-4.2%	-25.4%
Cc1nc(Nc2nc3ccccc3o2)ncc1C(=O)Nc1ccccc1C(F)(F)F	50.8%	·	·	·	·	·
COc1cccc(NC(=O)CN(C)CC(=O)Nc2ccc(C)cc2Cl)c1	-21.5%	-0.6%	-5.3	?	-13.6%	13µM*
COc1ccccc1NC(=O)C1CCCN(c2nnc(C)c3c(C)n(-c4ccccc4)nc23)C1 (stereo not given)	-13.6%	·	·	16.4µM*	·	8.2µM*
COC(=O)c1cc(Nc2cc(C)c3ccc(O)cc3n2)cc(C(=O)OC)c1	11.9%	-9.4%	-65.3*	?	-0.9%	-26.7%
O=C(c1cccc(N2C(=O)C3C4C=CC(C4)C3C2=O)c1)N1CCN(c2ccccc2Cl)CC1 (stereo not given)	-10.8%	-8.9%	-19.1	?	-5.1%	20.6µM*
O=C(CCc1nc(-c2ccncc2)no1)Nc1ncc(Cc2ccccc2)s1	-29.4%	·	·	·	·	·
Cc1cccc(NC(=S)NC(=O)c2ccc(Br)o2)c1C	?	-3.9%	-1.5	-8.2%	-10.2%	-22.5%
O=c1oc2ccccc2c(N2CCN(c3cccc(C(F)(F)F)c3)CC2)c1CN1CCCC1	41.4%	·	·	·	·	·
COc1cc(C(=O)Nc2ccc(N(C)C)cc2)cc(OC)c1OC	-36.1%	?	-9.5	20.6µM*	?	?
CN(C)c1ccc(CN2CCC3(C2)NC(=O)c2ccccc2CO3)cc1 (stereo not given)	33.6%	·	·	·	·	·
COc1ccc(-c2cccc(C(=O)Nc3ccc(OC)c(OC)c3)c2)cc1	-14.3%	?	19.5	-17.9%	?	-19.7%
SMILES	12-LOX inh	HT1080 IDH1KD tx	IL-1B inflam inh	TDP1 cell CPT	HT1080NT lethal	DT40 TDP1 no CPT
CC(C)C[C@H](NC(=O)c1nc[nH]c1C(=O)NCC(=O)OC(C)(C)C)C(=O)OCc1ccccc1	25.0%	-0.1%	32.2	?	0.8%	?
NC(=O)c1ccccc1NC(=O)c1ccc(-c2ccc(Br)cc2)o1	3.3%	·	·	-24.5%	·	?
CCN1C(=O)C2(C(C#N)=C(N)Oc3c2c(C)nn3-c2ccccc2)c2ccccc21 (stereo not given)	-16.4%	?	7.2	18.4µM*	-3.2%	16.4µM*
CCOC(=O)C1(CC2CCCCO2)CCN(Cc2ccccc2-c2ccco2)CC1 (stereo not given)	?	9.7%	39.6	?	3.6%	20.6µM*
N#C/C(=N\Nc1ccc([N+](=O)[O-])cc1)C(N)=S	25.1µM*	13µM*	-65.9*	?	?	23.1µM*
COc1ccc(C(C)(NC(C)=O)c2nc(-c3ccc(F)c(Cl)c3)cs2)cc1 (stereo not given)	?	?	-26.7	18.4µM*	?	23.1µM*
COc1ccccc1N1CCN(C(=O)CCS(=O)(=O)c2cc(Br)cc3c2N(C(=O)C2CC2)CC3)CC1	-5.6%	·	·	16.4µM*	·	?
CCn1c(SCC(=O)c2ccc[nH]2)nnc1-c1ccccc1	-21.1%	·	·	·	·	·
COc1ccccc1Cc1c(C(C)(C)C)nc2cc(C)c(Br)c(C)n12	?	11.8%	66.9	25.9µM*	15.9%	16.4µM*
O=C1CN(C(=O)CCC(=O)N2CCCC(Cc3nncn3-c3ccccc3)C2)c2ccccc2N1 (stereo not given)	0.3%	·	·	·	·	·
COC(=O)c1ccc([C@H]2CC(=O)O2)cc1	14.0%	-13.7%	-95.6*	?	-13.0%	?
O=C(NC1CCCN(c2cc(-c3ccc(F)cc3)[nH]n2)C1)c1cccc(Cl)c1 (stereo not given)	10.6%	·	·	·	·	·
Cc1ccc(C)c(N2CCN(CCCNC(=O)c3ccc4nc(C(C)C)oc4c3)CC2)c1	?	·	·	7.31µM*	·	3.66µM*
CCOC(=O)C1(CC2CCCCO2)CCN(Cc2cc3ccccc3[nH]2)CC1 (stereo not given)	-8.1%	?	-91.5*	?	?	16.4µM*
CCN1C(=O)[C@H]2[C@H]3CN=C(SCC4CC4)N3[C@@](Cc3ccccc3)(C(=O)OC)[C@H]2C1=O	?	-7.0%	-19.2	-27.0%	-5.8%	?
CCCNC(=O)c1cc(Cl)c(NC(=O)C2=CSCCO2)cc1OC	11.5%	12.7%	?	?	?	?
